Values joined by “and” are separate entries in the source; they are usually repeats but may differ in a detail not shown here. Equal entries are not always repeated. Results filed as inconclusive are left out. Some structures have more than one record in an assay (separate samples or runs), and their calls can disagree. Active and inactive are the calls of the source. How the source made its calls, unless noted: active means hit-call score of the fitted dose curve at least 0.9, where 1 is the maximum; inactive means score below 0.9.
Key:
[1] = molecular target: Retinoic acid receptor RXR-alpha (Homo sapiens) (UniProt P19793); test: ATG_RXRa_TRANS: Attagene TRANS-FACTORIAL HepG2 Assay for human Retinoid X Receptor alpha (RXRa) (AID 2283012; active means hit-call score of the fitted dose curve at least 0.9, where 1 is the maximum)
In short: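 Measures exogenous chimeric NR-GAL4 activity in transfected HepG2 liver cells after 24 h of dosing. Induced reporter mRNA was detected by RT-PCR with capillary electrophoresis, and gain of signal was analysed against DMSO.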

[2] = molecular target: human Thyroid Receptor alpha (THRa1), THRA (gene 7067) (UniProt P10827); test: ATG_THRa1_TRANS: Attagene TRANS-FACTORIAL HepG2 Assay for human Thyroid Receptor alpha (THRa1) (AID 2283014; active means hit-call score of the fitted dose curve at least 0.9, where 1 is the maximum)
In short: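 Measured here is mRNA from a GAL4-UAS reporter in transfected HepG2 cells carrying a Gal4-fused receptor, 24 h post-dose. DMSO served as negative control and baseline.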

[3] = read-out: E-selectin (Homo sapiens) (UniProt P16581); test: BSK_3C_Eselectin: BioMAP Diversity Plus: 3C Assay for Eselectin Biomarker Activity (AID 2283015); details: primary human endothelial cells (HUVEC); actives raise or lower the signal
In short: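 Endpoint derived by bidirectional fitting against DMSO vehicle; signal is ELISA-detected E-selectin from primary HUVEC at 24 h post-dosing, with parallel SRB staining (0.1% SRB, 560 nm) flagging cytotoxicity.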

[4] = read-out: Monocyte Chemoattractant Protein-1 (MCP1), CCL2 (gene 6347); test: BSK_4H_MCP1: BioMAP Diversity Plus: 4H Assay for Monocyte Chemoattractant Protein-1 (MCP1) Biomarker Activity (AID 2283018); details: primary human endothelial cells (HUVEC); actives raise or lower the signal
In short: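 Endothelial cells from umbilical vein were treated with test chemical, then after 24 h MCP-1 levels were quantified by ELISA; endpoint values came from bidirectional fitting with DMSO as baseline of activity.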

[5] = read-out: Human Leukocyte Antigen - DR isotype (HLADR), HLA-DRA (gene 3122); test: BSK_3C_HLADR: BioMAP Diversity Plus: 3C Assay for Human Leukocyte Antigen - DR isotype (HLADR) Biomarker Activity (AID 2283019); details: primary human endothelial cells (HUVEC); actives raise or lower the signal
In short: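 Compound added to primary HUVEC cultures, 24 h incubation, then HLA-DR determined by ELISA; endpoint derived by bidirectional fitting relative to DMSO negative control.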

[6] = read-out: Interleukin-8 (IL8), CXCL8 (gene 3576); test: BSK_3C_IL8: BioMAP Diversity Plus: 3C Assay for Interleukin-8 (IL8) Biomarker Activity (AID 2283020); details: primary human endothelial cells (HUVEC); actives raise or lower the signal
In short: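 Endothelial primary cells of human umbilical vein origin are dosed with chemical; after 24 h the IL-8 biomarker is measured by ELISA, and concentration–response is fitted in both directions versus DMSO.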

[7] = read-out: Monokine induced gamma interferon (MIG), CXCL9 (gene 4283); test: BSK_3C_MIG: BioMAP Diversity Plus: 3C Assay for Monokine induced gamma interferon (MIG) Biomarker Activity (AID 2283021); details: primary human endothelial cells (HUVEC); actives raise or lower the signal;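 on AC50: MIG protein level measured by immunoassay in the treated endothelial cultures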
In short: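 Endothelial primary cells (human umbilical vein) are dosed with test chemical in the 3C system. MIG levels are measured by ELISA at 24 h and fitted in both directions relative to DMSO.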

[8] = molecular target: human Vitamin D Receptor (VDR), VDR (gene 7421) (UniProt P11473); test: ATG_VDR_TRANS: Attagene TRANS-FACTORIAL HepG2 Assay for human Vitamin D Receptor (VDR) (AID 2283022; active means hit-call score of the fitted dose curve at least 0.9, where 1 is the maximum)
In short: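 Multiplexed TRANS reporter in HepG2; 24 h treatment; reporter mRNA by RT-PCR plus capillary electrophoresis; upregulation scored relative to DMSO.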

[9] = BSK_3C_SRB: Viability Assessment in the BioMAP Diversity Plus: 3C Assay (AID 2283023); details: primary human endothelial cells (HUVEC);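 further: fitted both ways against DMSO so a hit may be signal rise or drop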
In short: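 Overt cytotoxicity is gauged in parallel confluent HUVEC cultures by SRB total-protein staining at the time of biomarker measurement, 24 h after dosing. Gain or loss of signal is fitted versus DMSO.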

[10] = read-out: Matrix Metallopeptidase 1 (MMP1), MMP1 (gene 4312); test: BSK_BE3C_MMP1: BioMAP Diversity Plus: BE3C Assay for Matrix Metallopeptidase 1 (MMP1) Biomarker Activity (AID 2283024); details: primary human bronchial epithelial cells; actives raise or lower the signal
In short: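 MMP1 signal, measured by ELISA after a 24 h chemical exposure of human primary bronchial epithelial cells, is analysed with bidirectional fitting using DMSO as negative control.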

[11] = read-out: Pselectin, SELP (gene 6403); test: BSK_4H_Pselectin: BioMAP Diversity Plus: 4H Assay for Pselectin Biomarker Activity (AID 2283026); details: primary human endothelial cells (HUVEC); actives raise or lower the signal
In short: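 Endothelial primary cells (human umbilical vein) are dosed, incubated 24 h, and assayed for surface P-selectin by ELISA; responses in either direction are fitted relative to the DMSO negative control.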

[12] = BSK_4H_SRB: Viability Assessment in the BioMAP Diversity Plus: 4H Assay (AID 2283027); details: primary human endothelial cells (HUVEC);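 further: cells exposed to compound for 24 h before staining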;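 on AC50: curves fitted both ways versus DMSO so AC50 may be loss or gain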
In short: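 Cytotoxicity readout: sulforhodamine B (0.1%) staining of total protein after 10% TCA fixation, measured at 560 nm in human umbilical vein endothelium at 24 h. DMSO set the baseline; fitting was bidirectional.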

[13] = read-out: Thrombomodulin, THBD (gene 7056); test: BSK_3C_Thrombomodulin: BioMAP Diversity Plus: 3C Assay for Thrombomodulin Biomarker Activity (AID 2283029); details: primary human endothelial cells (HUVEC); actives raise or lower the signal
In short: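 Endothelial cells from umbilical vein are dosed with test chemical and incubated 24 h. Thrombomodulin is then quantified by ELISA, with DMSO serving as negative control and activity baseline.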

[14] = BSK_3C_Vis: BioMAP Diversity Plus: 3C Assay for Morphology Visualization (AID 2283025); details: primary human endothelial cells (HUVEC);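 further: fitted both ways so gain or loss versus DMSO counts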
In short: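 Morphology read by light microscopy serves as a background control for the multiplexed 3C assay in human umbilical vein endothelial cells, taken 24 h after dosing, with DMSO as the negative control and bidirectional curve fitting.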

[15] = BSK_BE3C_SRB: Viability Assessment in the BioMAP Diversity Plus: BE3C Assay (AID 2283028); details: primary human bronchial epithelial cells
In short: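 SRB total-protein staining (0.1%, after TCA fixation) of chemically dosed human bronchial epithelial primary cells at 24 h; DMSO serves as the negative control for bidirectional curve fitting.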

[16] = molecular target: human RAR-related Orphan Receptor gamma (RORg), RORC (gene 6097) (UniProt P51449); test: ATG_RORg_TRANS: Attagene TRANS-FACTORIAL HepG2 Assay for human RAR-related Orphan Receptor gamma (RORg) (AID 2283011; active means hit-call score of the fitted dose curve at least 0.9, where 1 is the maximum)
In short: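 Chimeric RORg-Gal4 transactivation in transfected HepG2; 24 h exposure; RT-PCR/capillary electrophoresis readout of reporter mRNA, DMSO baseline.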

[17] = read-out: Interleukin-1 alpha (IL1a), IL1A (gene 3552); test: BSK_BE3C_IL1a: BioMAP Diversity Plus: BE3C Assay for Interleukin-1 alpha (IL1a) Biomarker Activity (AID 2283016); details: primary human bronchial epithelial cells; actives raise or lower the signal
In short: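 Signal from IL-1a ELISA, taken 24 h after chemical dosing of human bronchial epithelial cells, is compared with DMSO as baseline using bidirectional curve fitting.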

[18] = molecular target: human Retinoid X Receptor beta (RXRb), RXRB (gene 6257) (UniProt P28702); test: ATG_RXRb_TRANS: Attagene TRANS-FACTORIAL HepG2 Assay for human Retinoid X Receptor beta (RXRb) (AID 2283013; active means hit-call score of the fitted dose curve at least 0.9, where 1 is the maximum)
In short: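 Chimeric receptor-Gal4 activity was assessed in transiently transfected human HepG2 cells after 24 h exposure. Transcripts from GAL4-UAS reporters were quantified by fluorescent RT-PCR and capillary electrophoresis, with DMSO as negative control and baseline.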

[19] = read-out: Monocyte Chemoattractant Protein-1 (MCP1), CCL2 (gene 6347); test: BSK_3C_MCP1: BioMAP Diversity Plus: 3C Assay for Monocyte Chemoattractant Protein-1 (MCP1) Biomarker Activity (AID 2283017); details: primary human endothelial cells (HUVEC); actives raise or lower the signal
In short: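 Using human vascular primary endothelium, researchers measured MCP-1 by ELISA 24 h after treatment, with DMSO serving as negative control for bidirectional fitting.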

Measured: AC50

Chain of human RAR-related Orphan Receptor gamma (RORg), RORC (gene 6097) (P51449 whole entry, looked up, the tested form may be a part): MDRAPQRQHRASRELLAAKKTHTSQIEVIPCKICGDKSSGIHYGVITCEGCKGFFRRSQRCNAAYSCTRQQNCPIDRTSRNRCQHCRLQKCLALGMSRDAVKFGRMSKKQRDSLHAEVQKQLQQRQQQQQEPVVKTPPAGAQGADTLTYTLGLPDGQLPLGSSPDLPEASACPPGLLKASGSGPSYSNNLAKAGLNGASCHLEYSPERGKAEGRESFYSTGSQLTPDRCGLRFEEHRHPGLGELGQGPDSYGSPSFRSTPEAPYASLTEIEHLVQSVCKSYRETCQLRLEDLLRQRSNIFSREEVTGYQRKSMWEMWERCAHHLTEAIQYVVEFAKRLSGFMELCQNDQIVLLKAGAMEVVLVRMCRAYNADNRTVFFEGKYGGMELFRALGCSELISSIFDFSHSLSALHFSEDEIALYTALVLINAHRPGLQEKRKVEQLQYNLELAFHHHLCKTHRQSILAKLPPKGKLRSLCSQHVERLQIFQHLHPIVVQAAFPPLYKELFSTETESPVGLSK
Chain of human Vitamin D Receptor (VDR), VDR (gene 7421) (P11473 whole entry, looked up): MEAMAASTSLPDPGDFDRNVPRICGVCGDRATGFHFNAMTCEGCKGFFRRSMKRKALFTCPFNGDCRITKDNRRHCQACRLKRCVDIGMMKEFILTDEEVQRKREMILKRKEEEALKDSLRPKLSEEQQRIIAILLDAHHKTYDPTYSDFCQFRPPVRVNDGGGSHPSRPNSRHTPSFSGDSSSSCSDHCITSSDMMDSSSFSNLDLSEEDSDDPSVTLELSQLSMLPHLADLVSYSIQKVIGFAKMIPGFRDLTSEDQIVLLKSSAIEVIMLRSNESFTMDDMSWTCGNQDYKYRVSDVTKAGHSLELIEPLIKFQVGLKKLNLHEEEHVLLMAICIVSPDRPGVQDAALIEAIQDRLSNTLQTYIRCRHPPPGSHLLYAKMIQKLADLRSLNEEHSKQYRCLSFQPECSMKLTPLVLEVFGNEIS
Chain of E-selectin (Homo sapiens) (P16581 whole entry, looked up): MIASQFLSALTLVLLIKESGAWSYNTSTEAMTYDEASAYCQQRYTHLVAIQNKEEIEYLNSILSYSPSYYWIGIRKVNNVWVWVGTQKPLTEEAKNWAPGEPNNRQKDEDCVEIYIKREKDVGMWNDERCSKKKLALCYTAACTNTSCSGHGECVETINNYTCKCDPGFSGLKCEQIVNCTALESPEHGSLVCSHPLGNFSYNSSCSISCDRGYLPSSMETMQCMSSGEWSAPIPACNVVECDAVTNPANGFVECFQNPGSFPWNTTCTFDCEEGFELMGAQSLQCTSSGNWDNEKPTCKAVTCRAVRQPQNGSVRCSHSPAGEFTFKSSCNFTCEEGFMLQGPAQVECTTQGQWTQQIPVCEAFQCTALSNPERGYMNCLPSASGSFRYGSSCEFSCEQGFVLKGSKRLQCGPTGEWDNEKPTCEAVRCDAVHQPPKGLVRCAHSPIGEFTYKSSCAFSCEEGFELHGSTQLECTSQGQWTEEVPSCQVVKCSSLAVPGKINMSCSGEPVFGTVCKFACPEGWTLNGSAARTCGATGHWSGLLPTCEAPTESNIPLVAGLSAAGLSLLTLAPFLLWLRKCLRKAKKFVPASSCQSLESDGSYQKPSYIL
Chain of human Thyroid Receptor alpha (THRa1), THRA (gene 7067) (P10827 whole entry, looked up, the tested form may be a part): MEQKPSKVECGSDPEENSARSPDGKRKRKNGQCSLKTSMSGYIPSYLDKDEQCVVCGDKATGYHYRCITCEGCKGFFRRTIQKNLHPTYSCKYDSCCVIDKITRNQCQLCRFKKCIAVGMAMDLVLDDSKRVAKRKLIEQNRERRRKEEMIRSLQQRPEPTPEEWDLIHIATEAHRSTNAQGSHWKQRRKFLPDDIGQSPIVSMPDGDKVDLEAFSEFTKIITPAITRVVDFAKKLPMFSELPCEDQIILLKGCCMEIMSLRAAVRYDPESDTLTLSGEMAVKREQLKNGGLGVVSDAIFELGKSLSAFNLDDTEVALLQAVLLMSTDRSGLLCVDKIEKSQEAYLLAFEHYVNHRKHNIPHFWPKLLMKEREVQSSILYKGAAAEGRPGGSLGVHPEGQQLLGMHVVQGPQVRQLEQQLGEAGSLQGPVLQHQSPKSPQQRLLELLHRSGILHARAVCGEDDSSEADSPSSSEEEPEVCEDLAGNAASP
Chain of Retinoic acid receptor RXR-alpha (Homo sapiens) (P19793 whole entry, looked up, the tested form may be a part): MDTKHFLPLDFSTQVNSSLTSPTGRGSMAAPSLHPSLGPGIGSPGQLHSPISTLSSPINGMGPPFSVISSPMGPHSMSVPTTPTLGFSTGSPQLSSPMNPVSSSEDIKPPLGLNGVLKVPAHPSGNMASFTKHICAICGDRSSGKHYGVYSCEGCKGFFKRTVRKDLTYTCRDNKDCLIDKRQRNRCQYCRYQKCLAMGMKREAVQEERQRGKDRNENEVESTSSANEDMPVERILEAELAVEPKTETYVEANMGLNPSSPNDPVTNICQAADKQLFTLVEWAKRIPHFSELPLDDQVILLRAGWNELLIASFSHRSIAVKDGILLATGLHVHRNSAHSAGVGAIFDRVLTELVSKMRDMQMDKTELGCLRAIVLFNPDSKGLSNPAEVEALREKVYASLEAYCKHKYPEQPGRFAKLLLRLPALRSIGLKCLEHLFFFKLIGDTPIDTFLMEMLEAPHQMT
Chain of human Retinoid X Receptor beta (RXRb), RXRB (gene 6257) (P28702 whole entry, looked up, the tested form may be a part): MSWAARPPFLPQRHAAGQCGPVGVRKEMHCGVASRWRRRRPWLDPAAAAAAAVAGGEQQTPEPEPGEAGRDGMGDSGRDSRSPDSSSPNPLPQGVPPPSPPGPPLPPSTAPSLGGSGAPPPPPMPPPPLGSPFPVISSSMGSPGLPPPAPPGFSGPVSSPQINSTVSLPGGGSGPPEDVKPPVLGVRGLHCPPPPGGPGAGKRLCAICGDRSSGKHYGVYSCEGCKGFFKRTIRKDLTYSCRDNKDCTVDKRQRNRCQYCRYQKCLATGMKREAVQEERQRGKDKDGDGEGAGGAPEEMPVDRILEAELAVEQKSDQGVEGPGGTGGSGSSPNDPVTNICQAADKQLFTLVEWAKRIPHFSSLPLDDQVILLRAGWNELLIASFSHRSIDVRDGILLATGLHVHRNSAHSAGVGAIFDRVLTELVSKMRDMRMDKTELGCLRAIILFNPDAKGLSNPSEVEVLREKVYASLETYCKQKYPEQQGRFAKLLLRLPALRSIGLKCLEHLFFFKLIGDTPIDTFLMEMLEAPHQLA

FC(F)(F)C(F)(F)C(F)(F)C(F)(F)C(F)(F)C(F)(F)C(F)(F)Br
inactive: [1] | [2] | [3] | [4] | [5] | [6] | [7] | [8] | [9] | [10] | [11] | [12] | [13]
active: [13] 1.29 µM

O[Si](c1ccccc1)(c1ccccc1)c1ccccc1
active: [3] 6.83 µM | [4] 11.9 µM | [5] 30.6 µM | [9] 28.9 µM | [14] 37.4 µM | [11] 26.8 µM | [12] 13.8 µM
inactive: [1] | [2] | [6] | [7] | [8] | [10] | [15] | [13]

OCC(F)(F)C(F)(F)C(F)(F)C(F)(F)C(F)(F)C(F)(F)F
active: [9] 58.5 µM | [11] 43.6 µM
inactive: [16] | [2] | [3] | [17] | [4] | [5] | [6] | [7] | [9] | [10] | [11] | [12] | [15] | [13]

FC(F)(I)C(F)(F)C(F)(F)C(F)(F)I
inactive: [16] | [4] | [13]
active: [3] 49 µM and 50.6 µM and 53.6 µM | [4] 45.6 µM and 19.3 µM | [5] 50.2 µM and 46.5 µM and 59 µM | [6] 46.1 µM and 53.1 µM and 53.3 µM | [7] 52.8 µM and 46.1 µM and 55.3 µM | [9] 55 µM and 51 µM and 51.9 µM | [10] 44 µM and 50.6 µM and 22.7 µM | [11] 47.9 µM and 30 µM and 44.7 µM | [12] 56.2 µM and 42.7 µM and 50.5 µM

CCCCCCC(C)OC(=O)CCCCC(=O)OC(C)CCCCCC (stereo not given)
active: [18] 16.3 µM
inactive: [1] | [3] | [4] | [5] | [6] | [7] | [8] | [9] | [10] | [14] | [11] | [12] | [13]

COC(=O)CCC(F)(F)C(F)(F)C(F)(F)C(F)(F)F
inactive: [2] | [3] | [19] | [4] | [5] | [6] | [7] | [8] | [9] | [10] | [11] | [12] | [15] | [13]

O=C(CC(=O)C(F)(F)C(F)(F)F)C(F)(F)F
inactive: [1] | [18] | [2] | [3] | [17] | [4] | [5] | [6] | [7] | [9] | [10] | [11] | [12] | [13]

O=C(Cl)C(F)(F)C(F)(F)C(F)(F)C(F)(F)C(F)(F)C(F)(F)C(F)(F)C(F)(F)F
active: [18] 25.7 µM | [17] 46.4 µM and 46.3 µM and 55 µM | [4] 5.95 µM | [5] 49.4 µM and 51.1 µM and 52.5 µM | [6] 41 µM | [9] 45 µM and 50.8 µM and 49.9 µM | [10] 50.8 µM and 51.7 µM and 52 µM | [12] 30 µM
inactive: [1] | [3] | [4] | [6] | [7] | [11] | [12] | [13]

FC1CC(F)(F)C(F)(F)C1(F)F (stereo not given)
inactive: [16] | [2] | [3] | [17] | [19] | [4] | [5] | [6] | [7] | [9] | [10] | [11] | [12] | [13]

FC(F)(F)C(F)(F)C(F)(F)C(F)(F)C(F)(F)C(F)(F)C(F)(F)I
inactive: [16] | [18] | [3] | [19] | [4] | [5] | [6] | [7] | [9] | [10] | [11] | [12] | [13]

C=C(C)C(=O)OCC(F)(F)C(F)(F)C(F)(F)F
inactive: [1] | [18] | [3] | [4] | [5] | [6] | [7] | [8] | [9] | [10] | [11] | [12] | [15] | [13]

FC(F)(Br)C(F)(F)C(F)(F)C(F)(F)C(F)(F)C(F)(F)Br
inactive: [1] | [18] | [3] | [4] | [5] | [6] | [7] | [8] | [9] | [10] | [11] | [12] | [13]

CC(Cc1ccc(O)c(O)c1)C(C)Cc1ccc(O)c(O)c1 (stereo not given)
inactive: [16] | [1] | [8]

OC[C@@H](O)[C@@H](O)[C@H](O)[C@@H](O)CO
inactive: [16] | [1] | [8]

From PubChem BioAssay (EPA / NIEHS)
